Records with an inconclusive call do not appear. The source made the active and inactive calls. Calls come from the whole dose curve; as a rule, active = well fitted inhibition curve with a large enough effect; inconclusive = small, poorly fitted or top-dose-only effect, or effect the other way; inactive = flat fitted curve, though single readings scatter.
Each compound was assayed against Menin (Homo sapiens) (UniProt O00255) (assay: Confirmation of Inhibitors Targeting the Menin-MLL Interaction in MLL Related Leukemias: Confirmation in an HTRF (commercial TR-FRET) Assay using His-tagged menin and biotin-labeled MLL peptide). Conditions: His-menin / biotin-MLL peptide binding; series mostly up to 126 µM; activity change, negative = inhibition: at the top concentration.
Chain of Menin (Homo sapiens) (O00255 whole entry, looked up): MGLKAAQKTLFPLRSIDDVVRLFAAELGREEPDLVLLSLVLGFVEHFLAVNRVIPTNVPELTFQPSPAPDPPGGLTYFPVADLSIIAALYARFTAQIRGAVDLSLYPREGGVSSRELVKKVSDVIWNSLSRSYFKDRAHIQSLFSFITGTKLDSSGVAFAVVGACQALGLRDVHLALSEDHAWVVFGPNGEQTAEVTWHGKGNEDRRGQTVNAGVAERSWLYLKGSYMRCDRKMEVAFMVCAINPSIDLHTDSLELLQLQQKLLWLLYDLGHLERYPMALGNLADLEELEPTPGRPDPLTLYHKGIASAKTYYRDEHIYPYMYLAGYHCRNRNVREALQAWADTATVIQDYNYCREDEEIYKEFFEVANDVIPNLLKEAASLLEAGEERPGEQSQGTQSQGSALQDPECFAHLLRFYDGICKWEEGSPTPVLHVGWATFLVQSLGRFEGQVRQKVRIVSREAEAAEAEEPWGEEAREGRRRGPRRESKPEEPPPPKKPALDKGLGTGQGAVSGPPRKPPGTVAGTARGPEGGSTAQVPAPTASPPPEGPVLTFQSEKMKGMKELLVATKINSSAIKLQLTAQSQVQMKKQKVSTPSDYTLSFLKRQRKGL
Description: qHTS Assay for Inhibitors Targeting the Menin-MLL Interaction in MLL Related Leukemias
NIH Chemical Genomics Center [NCGC]
NIH Molecular Libraries Probe Centers Network [MLPCN]
Assay Submitter (PI): Jolanta Grembecka, Tomasz Cierpicki, University of Virginia
Translocations of the MLL (Mixed Lineage Leukemia) gene are frequently found in human leukemias affecting both children and adults. Fusion of MLL to one of more than 60 genes results in generation of oncogenic proteins upregulating Hox genes, which are vital to blood cell development. Patients harboring fusion of the MLL gene suffer from aggressive leukemias and respond poorly to available therapies. All of the oncogenic fusion proteins have a preserved N-terminal fragment of MLL that has been identified to interact with menin. It has been recently discovered that association with menin is critical to the leukemogenic activity of the MLL fusion oncoproteins. Selective targeting of the menin-MLL interaction could provide an attractive therapeutic approach to develop novel drugs for MLL-related leukemias. Small molecules blocking the menin-MLL interaction should reverse the oncogenic potential of MLL fusion proteins.
We have developed and optimized a fluorescence polarization-based assay for the identification of Menin-MLL inhibitors. The assay was run employing two different MLL-derived peptides. The present assay uses a 12 amino acid peptide labeled with fluorescein at its N-terminus. This peptide consists of the menin high affinity binding motif from MLL and is potently bound by menin. Another peptide with a mutated sequence, labeled with Texas Red, was used in parallel as a less stringent screen for inhibitors.
The present assay uses an alternate technology to confirm hits from the primary screen - homogeneous time resolved fluorescence (HTRF).
The Menin protein, the MLL-wild type (w.t.) derived peptide (N-terminal 12 amino acids), the MLL-derived peptide labeled with Texas Red and the MLL-w.t. peptide labeled with Fluorescein were kindly supplied by laboratory of Dr. Jolanta Grembecka, University of Virginia. All protein and peptide solutions were stored in single use aliquots at -80C. The Eu3+ Cyrptate-conjugated mouse monoclonal antibody anti-6 Histidine (Eu3+-AB) and the Streptavidin-XL665 conjugate (XL665) were purchased from Cisbio International (Bedford, MA). All antibody and XL665 conjugate solution stocks were stored in single use aliquots at -20C. The Buffer components for all assays were purchased from Sigma-Aldrich (St. Louis, MO) and Invitrogen (Carlsbad, CA).
1. HTRF reaction buffer: 50 mM Tris-HCl pH 7.5, 50 mM NaCl, 1mM DTT.
Before use, 0.05% BSA is added.
2. His6-Menin protein, MLL-w.t. labeled with biotin.
Stored in singe use aliquots at -80C.
3. MLL-w.t. unlabeled peptide as positive control: 10 uM final in HTRF buffer.
1. Prepare His6-Menin at 200 nM, MLL-w.t.-biotin at 80 nM in HTRF buffer.
2. Prepare His6-Menin at 200 nM, MLL-w.t.-biotin at 80 nM and 10 uM MLL-w.t. unlabeled mixture in HTRF buffer.
3. Dispense 10 ul per well of reagent in step 1 in columns 2, 4-24 in a black 384 well plate, dispense 10 ul per well of reagents from steps 2 in column 1. Incubate plate at ambient for 15 minutes.
4. Transfer 1 uL per well of compound to plate and incubate at ambient for 1 hr.
5. Dispense 10uL of the donor (6His-Cryptate, 3.5 nM final conc.) and acceptor (SA_XL, 10nM final conc.) complex in the HTRF buffer with 0.01% BSA. Incubate for 1h.
For CCOC(=O)Cc1csc(NC(=O)c2c(O)c3ccccc3n(CCC(C)C)c2=O)n1, the “activity change, negative = inhibition” value was -27.4% (inactive).
With CC[C@]12C=CCN3CC[C@@]4(c5ccc(OC)cc5N(C)[C@H]4[C@@](O)(C(=O)OC)[C@@H]1OC(C)=O)C32 (stereo partly specified) the “activity change, negative = inhibition” value was 4.48% (inactive).
With CCCCn1c(=O)c(C(=O)Nc2ccsc2C(=O)OC)c(O)c2ccccc21 the “activity change, negative = inhibition” value was -11% (inactive).
CCOP(=O)(OCC)C(NC(=O)c1ccccc1C)C(Cl)(Cl)Cl (stereo unspecified) was tested, and the “activity change, negative = inhibition” value was -1.29% [at 383 µM] (inactive).
With COc1ccc(C(O)P(=O)(Oc2ccccc2)Oc2ccccc2)cc1 (stereo unspecified) the “activity change, negative = inhibition” value was -5.29% [at 383 µM] (inactive).
For COc1cc(/C=N/n2cnnc2)ccc1OC(=O)N(C)C, the “activity change, negative = inhibition” value was -5.4% [at 383 µM] (inactive).
In the case of c1cc2cc(c1)C[n+]1ccc(c3ccccc31)NCc1ccc(cc1)CNc1cc[n+](c3ccccc13)C2, the Potency is reported as 282 µM (active).
COc1cc(-c2ccc(-[n+]3nc(-c4ccccc4)nn3-c3ccc([N+](=O)[O-])cc3)c(OC)c2)ccc1-[n+]1nc(-c2ccccc2)nn1-c1ccc([N+](=O)[O-])cc1 was tested, and the Potency was 56.2 µM (active).
For O=C(O)CN1C(=O)CN=C(c2ccccn2)c2cc(Cl)ccc21, the “activity change, negative = inhibition” value was 1.01% [at 383 µM] (inactive).
With O=C(Nc1ccc2ccccc2c1)c1nn(C23CC4CC(CC(C4)C2)C3)cc1Br the “activity change, negative = inhibition” value was -23.2% (inactive).
With O=c1oc2ccccc2c(O)c1C(c1ccccn1)c1c(O)c2ccccc2oc1=O the “activity change, negative = inhibition” value was -2.51% (inactive).
For O=C1NC(=O)C(=Cc2ccc3ccccc3c2)C(=O)N1, the “activity change, negative = inhibition” value was -10.3% [at 383 µM] (inactive).
With C[C@@H]1CC[C@@]2(NC1)O[C@H]1C[C@H]3[C@@H]4CC=C5C[C@@H](O)CC[C@]5(C)[C@H]4CC[C@]3(C)[C@H]1[C@@H]2C the “activity change, negative = inhibition” value was 3.39% (inactive).
With OC12C3C4CC5C6C4C1C6C(C53)N2CCc1cccc(F)c1 (stereo unspecified) the “activity change, negative = inhibition” value was 2.72% (inactive).
C[N+](C)(C)CC#CCN1CCCC1=O was tested, and the “activity change, negative = inhibition” value was 1.22% [at 383 µM] (inactive).
For Cc1cc(C(=O)NP(=O)(N2CCOCC2)N2CCOCC2)c(C)n1C1CC1, the “activity change, negative = inhibition” value was 0.817% (inactive).

— PubChem BioAssay AID2778 (National Center for Advancing Translational Sciences (NCATS), 2010)
% is set by controls: 0 for no effect and ±100 for the full control effect; potency is the fitted concentration of half-maximal effect.
